23 molecules from PubChem BioAssay AID652061 (Broad Institute, 2013) can be followed below.

Molecules are shown by their SMILES. The list shows a part of the results. The source made the active and inactive calls.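 How the source made its calls: active means signal increase whose fitted curve reaches an absolute level of 40 at a concentration under 10 µM; inactive means activity opposite to the expected increase, or the rest.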

This experiment in a line: start codon recognition fidelity modulators – S. cerevisiae, UUG firefly luciferase, cherry-pick, set 2, dose response (AID 652061).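 Further: 0% = median DMSO signal and 100% = twice the DMSO signal.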 The settings on record: luminescence, 4 h, 100% means double the DMSO signal; max activity: measured here: max activity, test 2, at 38 µM, test 2, stronger effect = higher value unless noted; series mostly up to 38 µM.
For `CCc1cccc(C)c1N(C(=O)Cn1c(CO)nc2ccccc21)C(C)COC` (configuration not stated), the max activity is 6.66% [measured here: max activity, test 2, at 12 µM, test 2, stronger effect = higher value] and the molecule was classed as inactive.
Consider `Cc1onc(-c2ccc(Cl)cc2)c1-c1ccnn1S(=O)(=O)c1ccc(Cl)cc1`, for which the molecule was called inactive and the max activity turned out to be 13.9%.
In the case of `CC(C)C#Cc1ccc2c(c1)O[C@@H](CN(C)C(=O)CN(C)C)[C@@H](C)CN([C@H](C)CO)S2(=O)=O`, the max activity was -9.02% [at 0.3 µM, test 1, stronger effect = higher value] (inactive).
Turning to `CC1CCCN(S(=O)(=O)c2ccc(N(C(=O)c3cnccn3)C(C(=O)NC3CCCCC3)c3cccs3)cc2)C1` (configuration not stated), the molecule was classed as inactive and the max activity was -8.84% [measured here: max activity, test 2, at 0.05 µM, test 2, stronger effect = higher value].
For the molecule `Cc1ccc(F)cc1NC(=O)Cc1nn(C)c(=O)c2ccccc12`, the max activity was -14.8% [measured here: max activity, test 2, at 12 µM, test 2, stronger effect = higher value] and the result was inactive.
Regarding `CCOC(=O)C(=Cc1ccccc1OC)C(=O)OCC`, the molecule was called inactive and the max activity is 9.08% [measured here: max activity, test 2, at 0.15 µM, test 2, stronger effect = higher value].
As for `COCCCNC(=O)Cn1cc(C(=O)C2CC2)c2ccccc21`, the result was inactive and the max activity is -7.83% [measured here: max activity, test 2, at 1.35 µM, test 2, stronger effect = higher value].
Taken in the same sequence, the figures for `CN1CCN(C(=O)/C(=C\c2cccs2)NC(=O)c2cccs2)CC1` were “inactive” and 13.1%.
For `CC1CCC(NC(=O)C2c3ccccc3C(=O)N2Cc2ccc3c(c2)OCO3)CC1` (configuration not stated), the max activity is -4.01% and the outcome was inactive.
On to `O=C(c1cccnc1)N1C[C@H]2[C@@H](c3ccccc31)[C@H](CO)N2C(=O)C1CC1`, for which the max activity is 24.4% [at 0.035 µM, test 1, stronger effect = higher value] (inactive).
The same measure, in the same setting: as for `O=C(N[C@H]1CC[C@@H](CCNS(=O)(=O)Cc2ccccc2)O[C@H]1CO)c1ccccc1F`, the figure is 8.33% [at 0.035 µM, test 1, stronger effect = higher value] (inactive).
Turning to `O=C1N=C(N2CCc3ccccc3C2)S/C1=C\c1ccc(O)cc1`, the result was inactive and the max activity was 7.99% [measured here: max activity, test 2, at 12 µM, test 2, stronger effect = higher value].
In the case of `COc1ccc(CCN2C(=O)[C@@]3(Cc4ccccc42)c2ccccc2C(=O)N(Cc2ccccc2C(F)(F)F)[C@H]3c2ccc(CO)cc2)cc1`, the max activity was 5.62% [at 26 µM, test 1, stronger effect = higher value] (inactive).
On to `Cc1c(Nc2cc(N3CCCC(C)C3)c3nonc3c2[N+](=O)[O-])c(=O)n(-c2ccccc2)n1C` (configuration not stated), for which the max activity is 9.02% and the molecule was classed as inactive.
Consider `O=C(C1CCC1)N1C[C@H]2[C@@H](c3ccccc31)[C@@H](CO)N2C(=O)c1ccccc1F`, for which the max activity is 6.68% [at 0.035 µM, test 1, stronger effect = higher value] (inactive).
For the molecule `CC(=O)Nc1ccccc1-c1cn(CC(=O)N2CCOCC2)nn1`, the max activity was 8.61% [at 75 µM, test 1, stronger effect = higher value] (inactive).
Take `CC(=O)N1CC(=O)N(CC(=O)Nc2ccc(Br)cc2)C1=S`: the max activity was 9.59% [measured here: max activity, test 2, at 1.35 µM, test 2, stronger effect = higher value] and the result was inactive.
With `c1ccc(-n2cccc2)c(N2CCCCC2)c1`, the molecule was called inactive and the max activity was 8.5% [measured here: max activity, test 2, at 0.05 µM, test 2, stronger effect = higher value].
As for `C#CCSc1nnc(-c2sc3ccccc3c2Cl)o1`, the outcome was inactive and the max activity is 6.33% [measured here: max activity, test 2, at 0.46 µM, test 2, stronger effect = higher value].
Consider `COc1ccc(NC(=O)N(C)C[C@H]2OCCCC[C@@H](C)Oc3ccc(NC(=O)NC4CCCCC4)cc3C(=O)N([C@@H](C)CO)C[C@H]2C)cc1`, for which the max activity is 8.38% [at 26 µM, test 1, stronger effect = higher value] (inactive).
Take `O=C(COc1ccc(Cl)cc1)NCc1nnc(SCC(=O)NCC2CCCO2)o1` (configuration not stated): the molecule was classed as inactive and the max activity is -8.21% [measured here: max activity, test 2, at 0.15 µM, test 2, stronger effect = higher value].
With `C[C@@H]1CN([C@@H](C)CO)S(=O)(=O)c2ccc(C#Cc3ccc(F)cc3)cc2O[C@H]1CN(C)C(=O)NC1CCCC1`, the max activity is 10% [at 2.85 µM, test 1, stronger effect = higher value] (inactive).
With `C[C@@H]1CN([C@@H](C)CO)C(=O)c2cc(Br)cnc2O[C@@H]1CN(C)C(=O)C1CCCCC1`, the max activity was -6.87% [at 0.9 µM, test 1, stronger effect = higher value] (inactive).
